According to PubChem BioAssay (EPA / NIEHS):
Inconclusive results are not listed. Active and inactive are the calls of the source. How the source made its calls: active means hit-call score of the fitted dose curve at least 0.9, where 1 is the maximum; inconclusive means response in the unintended direction; inactive means score below 0.9.

Experiments:
[1] = TOX21_p53_BLA_p2_viability: Viability Assessment in the Tox21 HCT-116 p53 Agonism Beta-lactamase Assay, Phase 2 (AID 2283591);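 further: compound exposure lasted 16 h at 37 °C; actives lower the ATP signal meaning cytotoxicity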
Outline: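 HCT-116 p53-bla cells (4000/well) rested 5 h at 37C, then received compounds in DMSO (217-fold dilution) for 16 h at 37C, 5% CO2. After the CCF4 read, CellTiter-Glo was added; ATP luminescence was read after 30 min at room temperature.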

[2] = target: Cellular tumor antigen p53 (Homo sapiens) (UniProt P04637); test: TOX21_p53_BLA_p2_ratio: Tox21 HCT-116 p53 Agonism Beta-lactamase Assay, Ratio, Phase 2 (AID 2283592)
Chain of Cellular tumor antigen p53 (Homo sapiens) (P04637 whole entry, looked up): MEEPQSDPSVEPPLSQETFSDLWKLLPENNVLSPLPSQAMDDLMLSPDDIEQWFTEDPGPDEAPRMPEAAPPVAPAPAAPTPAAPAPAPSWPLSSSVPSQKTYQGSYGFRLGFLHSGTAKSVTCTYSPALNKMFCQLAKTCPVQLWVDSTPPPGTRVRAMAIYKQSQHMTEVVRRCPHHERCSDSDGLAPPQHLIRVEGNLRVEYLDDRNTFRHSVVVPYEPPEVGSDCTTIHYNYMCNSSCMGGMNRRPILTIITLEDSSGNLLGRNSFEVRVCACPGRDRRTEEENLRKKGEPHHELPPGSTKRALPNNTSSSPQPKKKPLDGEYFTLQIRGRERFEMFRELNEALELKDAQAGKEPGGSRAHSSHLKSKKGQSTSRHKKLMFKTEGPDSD
Outline: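 Read-out is the blue/green (460/530 nm, 405 nm excitation) ratio after 2 h CCF4-AM loading, fitted as gain versus DMSO. Compounds, pinned at 217-fold dilution from DMSO stocks, stayed 16 h on HCT-116 beta-lactamase reporter cells seeded 5 h earlier.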

[3] = TOX21_p53_BLA_p3_viability: Viability Assessment in the Tox21 HCT-116 p53 Agonism Beta-lactamase Assay, Phase 3 (AID 2283593);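 further: cells exposed to compound for 16 h before reading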
Outline: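 HCT-116 cells (4000/well) rested 5 h at 37C, then got DMSO compounds by pin tool (217-fold dilution) for 16 h at 37C, 5% CO2. After the bla read, CellTiter-Glo was added and luminescence read at 30 min, room temperature.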

[4] = TOX21_p53_BLA_p5_viability: Viability Assessment in the Tox21 HCT-116 p53 Agonism Beta-lactamase Assay, Phase 5 (AID 2283600)
Outline: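 Viability came from CellTiter-Glo ATP luminescence, read after 30 min at room temperature. Before this, HCT-116 p53-bla cells (4000/well) had 16 hours of compound exposure at 37C, with DMSO stocks diluted 217-fold on transfer.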

[5] = target: Cellular tumor antigen p53 (Homo sapiens) (UniProt P04637); test: TOX21_p53_BLA_p4_ratio: Tox21 HCT-116 p53 Agonism Beta-lactamase Assay, Ratio, Phase 4 (AID 2283601)
Outline: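 HCT116 cells carrying an inducible beta-lactamase reporter were plated at 4000 cells/well, rested 5 h, then exposed to compounds in DMSO (217-fold dilution) for 16 h at 37C. CCF4-AM substrate was loaded 2 h at room temperature; 460/530 nm emission ratio scored gain-of-signal versus DMSO.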

[6] = target: Cellular tumor antigen p53 (Homo sapiens) (UniProt P04637); test: TOX21_p53_BLA_p3_ratio: Tox21 HCT-116 p53 Agonism Beta-lactamase Assay, Ratio, Phase 3 (AID 2283596)
Outline: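 Cells were seeded at 4000/well, rested 5 h at 37C, then dosed with DMSO compound solutions (217-fold dilution) for 16 h. CCF4-AM substrate was loaded for 2 h at room temperature, and the 460/530 nm emission ratio was fitted for gain of signal versus DMSO.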

[7] = TOX21_p53_BLA_p4_viability: Viability Assessment in the Tox21 HCT-116 p53 Agonism Beta-lactamase Assay, Phase 4 (AID 2283597);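 further: hits lower the luminescence signal meaning cytotoxicity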
Outline: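 Cytotoxicity as reduced cellular ATP (CellTiter-Glo luminescence, 30 min room temperature), measured in the same wells following the CCF4 FRET p53 reading. Human HCT-116 cells received compounds in DMSO (217-fold dilution) for 16 h.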

[8] = target: Cellular tumor antigen p53 (Homo sapiens) (UniProt P04637); test: TOX21_p53_BLA_p5_ratio: Tox21 HCT-116 p53 Agonism Beta-lactamase Assay, Ratio, Phase 5 (AID 2283599)
Outline: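 HCT-116 cells carrying a p53-inducible beta-lactamase reporter were seeded at 4000 cells/well and dosed after 5 h with compound in DMSO (217-fold dilution). After 16 h at 37C, CCF4-AM substrate was added for 2 h, and the 460/530 nm emission ratio was scored as gain-of-signal versus DMSO.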

Measured: outcome

O=C1c2ccccc2C(=O)C1c1ccc(Br)cc1
inactive: [1] | [2] | [3] | [4] | [5]

NC(=O)c1ccccc1N
inactive: [1] | [2] | [3] | [4]

c1ccc2cc(C3=NCCN3)ccc2c1
inactive: [1] | [2] | [6] | [7] | [8]

C=CCCC=C
inactive: [1] | [2] | [3] | [4] | [5]

C[N+](C)(C)CCOC(=O)CCC(=O)OCC[N+](C)(C)C
inactive: [1] | [2] | [6] | [7] | [8]

CCCCNCCCC
not listed: [3] | [5]
inactive: all other assays above

O=C(O)[C@H](O)[C@@H](O)[C@H](O[C@@H]1O[C@H](CO)[C@H](O)[C@H](O)[C@H]1O)[C@H](O)CO
inactive: [1] | [2] | [3] | [4]

CC1(C)CC(OC(=O)CCCCCCCCC(=O)OC2CC(C)(C)NC(C)(C)C2)CC(C)(C)N1
inactive: [1] | [2] | [6] | [7]

COc1ccccc1N1CCN(CCCCNC(=O)c2ccc(-c3ccc(C(C)=O)cc3)cc2)CC1
inactive: [1] | [2] | [3] | [4] | [5]

COC(=O)CC#N
inactive: [1] | [2] | [3] | [5]

CC(C)SCc1ccco1
inactive: [1] | [2] | [6] | [7] | [8]

CCC(N)(CO)CO
inactive: [1] | [2] | [3] | [4] | [5]

NS(=O)(=O)c1cc2c(cc1C(F)(F)F)NCNS2(=O)=O
not listed: [3] | [5]
inactive: all other assays above

O=C(O)CCC(=O)c1ccc(-c2ccccc2)cc1
not listed: [3] | [5]
inactive: all other assays above

CC1(O)CCC(C(C)(C)O)CC1 (stereo unspecified)
not listed: [3]
inactive: all other assays above
